Many of the other results were omitted from the sample, so hits are more common in it than they were.
Sa growth 42C: blocks Staphylococcus aureus growth. S. aureus RN4220 growth, OD600, 20 h, 42 °C; stronger effect = lower value. relative growth, % (no concentration beside the values). 0.53% of 170,000 active;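 active = relative growth at most 50% at the other temperature and 20+ points below 30 °C, or under 10% at both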
Sa helicase inh: S. aureus DNA helicase inhibition. inhibition, % (no concentration beside the values). 0.05% of 120,000 active. purified S. aureus helicase, fluorescence unwinding assay; in the data active = inhibition above about 25%, passing the limit was not always enough;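 note: 0% = mean of negative control wells and 100% = mean of positive control wells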
Starred values were filed as active, the others as inactive; x = not tested or not shown; ! = repeats disagree.

SMILES | Sa growth 42C | Sa helicase inh
c1ccc(-c2csc3ncnc(NCCCn4ccnc4)c23)cc1 | 81 | x
COC(=O)c1c(C)[nH]c(C(=O)CN(C)Cc2cccc(OC)c2)c1C | 98 | 9
CCN1C(C(=O)c2ccccc2)=C(OC(=O)c2ccco2)c2ccccc2S1(=O)=O | 6.2* | 12
Cc1ccccc1N1CC(C(=O)Nc2ccc(S(N)(=O)=O)cc2)CC1=O (stereo unspecified) | 118 | 16
CCOC(=O)C1C(=O)Oc2ccc(Br)cc2C1C1(C(=O)OC)CCCC1 (stereo unspecified) | 96 | 14
O=c1[nH]c(=O)n(C2C[C@@H](O)[C@@H](CO)O2)cc1F (stereo partly specified) | -0.7* | x
O=S(=O)(Cc1ccc(Cl)cc1)Nc1nc2ccccc2s1 | 112 | 25
O=C(NCc1ccccc1)c1nc(S(=O)(=O)Cc2ccc(F)cc2)ncc1Cl | 15 | x
Cc1ccc(-n2nnnc2S(C)(=O)=O)c(C)c1 | 76 | 12
Cc1ccc2cc(N=Cc3ccc(O)cc3)ccc2n1 | x | 1
Cn1cc(S(=O)(=O)c2ccccc2)c(=O)c2cc(F)c(N3CCN(c4ccc(F)cc4)CC3)cc21 | 101 | x
CCC[C@@H]1C[C@@H](C(=O)N[C@H]([C@H]2O[C@H](SC)[C@H](O)[C@@H](O)[C@H]2O)[C@H](C)O)N(C)C1 | 0.0* | x
Cc1ccc(C(=O)OC2=C(c3ccccc3)C(=O)c3ccccc3C2=O)cc1 | 78 | 9
CC1(C(=O)NC2CCCC2)CCC(=O)N1CCc1ccc(Cl)cc1 (stereo unspecified) | 94 | 5
CO[C@H]1C=CO[C@@]2(C)Oc3c(C)c(O)c4c(O)c(c5c(c4c3C2=O)NC2(CCN(CC(C)C)CC2)N=5)=NC(=O)C(C)=CC=C[C@H](C)[C@H](O)[C@@H](C)[C@@H](O)[C@@H](C)[C@H](OC(C)=O)[C@@H]1C | 0.6* | x
Cc1[nH]nc(-c2ccc(O)c(C)c2O)c1Oc1ccccc1 | 89 | -11
CCC(c1nnc(SCC(=O)NCCc2ccc(Cl)cc2Cl)o1)N(C)C (stereo unspecified) | 88 | 44*
Clc1ccc(C(Cn2ccnc2)OCc2csc3c(Cl)cccc23)c(Cl)c1 (stereo unspecified) | 0.9* | x
Cc1oc(-c2ccc(Cl)cc2)cc1CO | 89 | -6
COc1nc(OCC#N)nc(N(C)C)n1 | 96 | 4
O=C(OCc1ccc(F)cc1)c1cc(-c2ccco2)nc2ccccc12 | 6.6* | 1
CCCCN1COc2ccc3c4c(oc3c2C1)C(=O)c1ccccc1C4=O | 13 | 51*
FC(F)(F)c1ccc2sc(=S)[nH]c2c1 | -0.8* | 10
O=C(Cn1nnc(COc2ccccc2)n1)Nc1cccc(C(=O)NC2CC2)c1 | 108 | 6
CCn1cc(C(=O)O)c(=O)c2cc(F)c(N(C)CCc3ccc(OC)c(OC)c3)cc21 | 0.0* | 23
SMILES | Sa growth 42C | Sa helicase inh
Cc1cc(Cl)cc(C)c1OCCn1ccnc1 | 19 | 0
CCCCn1cnc2cc(NCc3cc(OC)c(OC)c(OC)c3)ccc21 | 99 | 19
COc1cccc(OCC(=O)Nc2ccc(OC(C)=O)cc2C(=O)O)c1 | 96 | 5
CCCCN(CC)S(=O)(=O)c1ccc(C(=O)Nc2nnc(COC)o2)cc1 | -0.5* | -3
Cc1cc(=O)[nH]c(SCC(=O)Nc2ccc(N3CCCC3)cc2)c1C#N | 87 | 14
CN(C)c1cc(NC(=O)Nc2ccccc2)c2ccccc2n1 | 0.0* | 31
NC(=O)/C=C/C(=O)Nc1ccc(N2CCOCC2)cc1 | x | 5
CCN1C(C(=O)c2ccccc2)=C(OC(=O)c2ccc(Cl)cc2)c2ccccc2S1(=O)=O | 53 | x
O=C(C(Sc1nnc(C2CC2)n1C1CC1)c1ccccc1)N1CCOCC1 (stereo unspecified) | 92 | 14
CCN1/C(=C\C=C2C(=O)OC(C)(C)OC2=O)Sc2ccccc21 | 76 | -82
O=C1C=C2N(c3ccccc3)CCOC2(O)c2ccccc21 (stereo unspecified) | 4.8* | 11
O=C(O)C1C2C=CC(C2)C1C(=O)N1CCN(Cc2ccccc2)CC1 (stereo unspecified) | 103 | 4
N=C1S/C(=C/c2ccccc2)C(=O)N1c1nonc1N | 91 | 12
COCc1cc(=O)n2[nH]cc(-c3ccc(Cl)cc3)c2n1 | 113 | 17
C=CCn1c(C)cc(C(=O)CSc2nc(C)cc(C(F)(F)F)c2C#N)c1C | 90 | -232
CC1COc2c(N3CCN(C)CC3)c(F)cc3c(=O)c(C(=O)OCc4ccccn4)cn1c23 (stereo unspecified) | -1.0* | 11
COc1cccc2c1C(=O)c1c(O)c3c(c(O)c1C2=O)C[C@@](O)(C(=O)CO)C[C@@H]3O[C@H]1C[C@H](N)[C@H](O)[C@H](C)O1 | 1.8*! | x
COc1ccccc1N1C(=O)C=C(Nc2ccccc2)C1=O | 106 | 19
Oc1ccc2c(c1)c(-c1ccccc1)nn2-c1ccccc1 | 20* | -26
Cc1nc2c(C(=O)NCCc3ccccc3)c[nH]n2c(=O)c1Cl | 88 | 6
NC(=O)CN(c1ccccc1)C1SC(=O)NC1=O (stereo unspecified) | 118 | 8
CCC(c1nnc(SCC(=O)NCC(C)C)o1)N(C)C (stereo unspecified) | 98 | -6
N#CCSc1nc2cc3c(cc2c(=O)n1CCCC(=O)NCc1ccc2c(c1)OCO2)OCO3 | 102 | -4
CCc1nnc(NC(=O)c2ccc(S(=O)(=O)N3CCCC3)cc2)o1 | 111 | 5
COc1ccc(CCN(C)c2nc(N)c3c(N)nc(SCC(=O)O)cc3c2C#N)cc1OC | 0.7* | -18
SMILES | Sa growth 42C | Sa helicase inh
CC(=O)N1CCCc2ccc(NC(=O)C(C)C)cc21 | 82 | 0
CC(C)(C)c1ccc(C(=O)Nc2ccc(S(N)(=O)=O)cc2)cc1 | 2.7* | -18
CN(C)c1ccc(/C=C2\CCC(C3CCCC3)C2=O)cc1 (stereo unspecified) | 95 | 3
O=C(c1cccc(Cl)c1)N1CCC(c2nc3c(nnn3Cc3ccc(F)cc3F)c(=O)[nH]2)CC1 | 0.2* | x
CC(=O)N/C(=C/c1ccccc1)C(=O)Nc1ccc(C)c(C)c1 | 104 | 1
CCC1OC(=O)[C@H](C)C(=O)[C@H](C)[C@@H](OC2O[C@H](C)C[C@H](N(C)C)[C@H]2O)[C@](C)(OC)C[C@@H](C)C(=O)[C@H](C)[C@H]2N(CCCCn3cnc(-c4cccnc4)c3)C(=O)OC12C (stereo partly specified) | -1.0* | x
CC(C)(C)NC(=O)CN1CCN(C(=S)Nc2ccccc2F)CC1 | 93 | -1
O=S1(=O)C=C(Sc2nnnn2-c2ccccc2)c2ccccc21 | -1.7* | 4
O=C1N=c2ccccc2=C1c1c(O)[nH]c2ccc(Cl)cc12 | 49* | -7
COc1cccc(C(c2cc3c(cc2O)OCO3)N2CCCC2)c1O (stereo unspecified) | 1.2* | 1
O=C(Cc1ccccc1)Nc1ccccc1F | 100 | x
CO[C@H]1C[C@H](O[C@H]2[C@H](C)[C@@H](OC3O[C@H](C)C[C@H](N(C)C)[C@H]3OC(C)=O)[C@@H](C)C[C@]3(CO3)C(=O)[C@H](C)[C@@H](OC(C)=O)[C@@H](C)[C@@H](C)OC(=O)[C@@H]2C)O[C@@H](C)[C@@H]1OC(C)=O (stereo partly specified) | 16 | x
c1ccc(CNc2nnnn2-c2ccccc2)cc1 | 106 | 3
O=C(CSc1nc(-c2cccc(Cl)c2)nc2cc(=O)[nH]n12)Nc1ccccc1 | 89 | x
CCc1cc(-c2[nH]ncc2-c2cnn(-c3ccccc3)c2)c(O)cc1O | 9.5* | 17
CCOC(=O)CCn1cc(F)c(=O)[nH]c1=O | 95 | 8
CCCCC/C=C/CCC(=O)N[C@H]1[C@H](Oc2c3cc4cc2Oc2ccc(cc2Cl)[C@@H](O[C@@H]2O[C@H](CO)[C@@H](O)[C@H](O)[C@H]2NC(C)=O)[C@@H]2NC(=O)[C@H](NC(=O)[C@@H]4NC(=O)[C@H]4NC(=O)C(Cc5ccc(c(Cl)c5)O3)NC(=O)[C@H](N)c3ccc(O)c(c3)Oc3cc(O)cc4c3)c3ccc(O)c(c3)-c3c(OC4O[C@H](CO)[C@@H](O)[C@H](O)[C@@H]4O)cc(O)cc3[C@@H](C(=O)O)NC2=O)O[C@H](CO)[C@@H](O)[C@@H]1O (stereo partly specified) | -0.1* | x
NC(=S)COc1ccc(F)cc1 | 100 | 25*
COc1ccc(-c2nn(C)c3sc(C(=O)NCCCN4CCOCC4)cc23)cc1OC | 134 | 32
O=C(NCCc1ccc(Cl)cc1)c1ccc(CS(=O)Cc2cccc(Cl)c2)o1 (stereo unspecified) | 7.4* | x
O=C1C=C(Nc2ccccc2)C(=O)c2ccccc21 | 24 | 19
CCN1C(=O)/C(=C\C=C2/Sc3ccc(Cl)cc3N2C)SC1=S | 109 | 1
CC(=O)N1c2ncnn2C(c2ccccc2)CC1c1ccc(C)cc1 (stereo unspecified) | 103 | 4
O=C(Nc1ccccc1)Nc1cccc2ccccc12 | 99 | 8
CC1CN(C(=O)C(C)N2CCc3ccccc32)CC(C)O1 (stereo unspecified) | 91 | -9
